Results filed as inconclusive are left out. A call without a number means that no potency is given here. The source made the active and inactive calls. Calls follow the shape of the dose curve; as a rule, active = well fitted inhibition curve with a large enough effect; inconclusive = small, poorly fitted or top-dose-only effect; inactive = no such curve, though single readings can be large or run the other way.
Each molecule was assayed on Zika virus NS2B-NS3 protease (unlinked) (assay: Optimization of GU AMC qHTS for Zika virus inhibitors: Unlinked NS2B-NS3 protease assay (AID 1347151; also: nearly all actives have a fitted effect of over 80% in size)). Conditions: recombinant ZIKV NS2B-NS3 protease, fluorogenic AMC substrate; series mostly up to 52.5 µM.
Procedure, shortened: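 Percent inhibition is derived from the 15-min change in AMC fluorescence, normalized against no-inhibitor and no-enzyme controls, then fitted to a 4-parameter Hill curve. Aprotinin was the intraplate control.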
With COC(=O)N1CCN(C(=O)Cc2ccc(Cl)c(Cl)c2)C(CN2CCCC2)C1 (stereo unspecified) the Potency was “inactive”.
CC(N)Cc1c[nH]c2ccc(OCc3cccs3)cc12 (stereo unspecified) was tested, and the Potency was “inactive”.
In the case of CN1CCC(c2c[nH]c3ccc(O)cc23)CC1, the Potency is reported as “inactive”.
In the case of COc1ccc2[nH]cc(CCN)c2c1, the Potency is reported as “inactive”.
In the case of CCCN(CCC)[C@@H]1CCc2cccc(O)c2C1, the Potency is reported as “inactive”.
In the case of CN1CCC[C@@H]1Cc1c[nH]c2ccc(Nc3ncccc3[N+](=O)[O-])cc12, the Potency is reported as “inactive”.
With CC(C)(C)c1cc(C=C(C#N)C#N)cc(C(C)(C)C)c1O the Potency was 10.6 µM (active).
For O=[N+]([O-])c1ccc2nc(N3CCNCC3)ccc2c1, the Potency was “inactive”.
With Cc1[nH]c2ccc(O)cc2c1CCN the Potency was “inactive”.
With CCNC(=O)[C@H]1O[C@@H](n2cnc3c(N)ncnc32)[C@H](O)[C@@H]1O the Potency was “inactive”.
For Oc1ccc2c3c1O[C@H]1c4[nH]c5ccccc5c4C[C@@]4(O)C(C2)N(CC2CC2)CCC314 (stereo partly specified), the Potency was “inactive”.
Potency is read from the fitted curve at half-maximal effect.
